Myeloid diff MLP: induction of myeloid progenitor differentiation, primary screen, cell-based, flow cytometry, MLPCN library. calls only at 10 µM. ER-HoxA9 myeloid progenitors, lysozyme-GFP differentiation. hit rate 1% among 360,000;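 active = normalized GFP-positive differentiation at or above the plate's own cutoff, the solvent-only control mean plus 3 SD; inconclusive = no clear call, values can overlap the other calls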;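 also: cells exposed to compound for four days before flow analysis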
TLR4 MyD88 comp: inhibitors of TLR4-MyD88 association in cells, primary screen, cell-based, HeLa CL3-4, BLA complementation, FRET ratio | inhibition, % at 8.4 µM | Toll-like receptor 4 (Homo sapiens) + Myeloid differentiation primary response protein … | AID 861, 2007 | HeLa CL3-4 TLR4/MyD88 BLA complementation | hit rate 0.18% among 200,000; in the data active = inhibition above about 25%
NOD2-RIPK2 inh: NOD2-RIPK2 binding disruptors in cells, primary screen, fluorescence, CHO cells, BLA complementation; Receptor-interacting serine/threonine-protein kinase 2 (Homo sapiens), O43353; CCF4 ratio; inhibition, % at 4.98 µM; hit rate 0.38% among 360,000; AID 624267, 2012; in the data active = inhibition above about 21%
TLR9-MyD88 inh: inhibitors of TLR9-MyD88 association in cells, primary screen, cell-based, CHO, BLA complementation, fluorescence | Toll-like receptor 9 (Homo sapiens) + Myeloid differentiation primary response protein … | CCF4 FRET ratio | inhibition, % at 4.98 µM | hit rate 0.21% among 340,000 | AID 504734, 2011;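 active = inhibition above the mean over all tested compounds plus 3 SD, cut at about 21% in these data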
TLR9-MyD88 cf: TLR9-MyD88 association inhibitors, retest, confirmation, cell-based, CHO, BLA complementation, fluorescence, triplicate. inhibition, % at 4.98 µM. AID 540250, 2011. CCF4 FRET ratio. shares compounds with TLR9-MyD88 inh. hit rate 51% among 680;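 active = mean inhibition across three repeats above about 21% taken from the earlier screen, limit read from the data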;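 also: blue over green emission ratio reports constitutive TLR9 MyD88 association via BLA complementation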
Target sequence (Q9NR96 whole entry, looked up): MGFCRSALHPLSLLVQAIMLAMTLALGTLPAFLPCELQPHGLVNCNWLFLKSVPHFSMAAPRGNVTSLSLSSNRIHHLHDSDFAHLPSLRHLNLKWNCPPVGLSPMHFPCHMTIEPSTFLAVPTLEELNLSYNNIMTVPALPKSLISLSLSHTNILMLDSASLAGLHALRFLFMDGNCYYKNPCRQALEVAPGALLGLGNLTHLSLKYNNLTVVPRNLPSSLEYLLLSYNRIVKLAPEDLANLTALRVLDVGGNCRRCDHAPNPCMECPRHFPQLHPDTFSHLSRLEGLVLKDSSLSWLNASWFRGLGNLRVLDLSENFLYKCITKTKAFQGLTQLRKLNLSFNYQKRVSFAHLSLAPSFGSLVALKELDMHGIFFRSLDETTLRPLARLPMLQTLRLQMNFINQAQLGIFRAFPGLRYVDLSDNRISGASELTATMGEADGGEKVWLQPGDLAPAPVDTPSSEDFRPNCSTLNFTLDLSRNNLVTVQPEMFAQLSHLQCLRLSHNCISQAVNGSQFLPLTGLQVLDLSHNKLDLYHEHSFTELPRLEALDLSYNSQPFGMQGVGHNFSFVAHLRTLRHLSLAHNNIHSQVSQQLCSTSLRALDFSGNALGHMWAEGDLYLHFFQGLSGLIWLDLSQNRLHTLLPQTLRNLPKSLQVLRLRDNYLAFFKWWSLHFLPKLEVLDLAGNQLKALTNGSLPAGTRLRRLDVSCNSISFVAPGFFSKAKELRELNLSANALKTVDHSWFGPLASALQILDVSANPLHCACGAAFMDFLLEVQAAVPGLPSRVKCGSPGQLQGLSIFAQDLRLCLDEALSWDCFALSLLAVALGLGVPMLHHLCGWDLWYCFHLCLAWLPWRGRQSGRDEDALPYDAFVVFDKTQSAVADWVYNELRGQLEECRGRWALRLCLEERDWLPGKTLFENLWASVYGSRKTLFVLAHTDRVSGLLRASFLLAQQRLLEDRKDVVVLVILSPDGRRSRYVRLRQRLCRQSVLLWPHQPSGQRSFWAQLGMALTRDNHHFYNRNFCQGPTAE
BLA counter-1: beta-lactamase reporter inhibitors in CHO cells, artefact control for TLR9-MyD88 binding inhibitor project, cell-based, fluorescence. hit rate 7% among 680. inhibition, % at 4.98 µM. CHO-BLA cells, CCF4 FRET ratio, BLA reporter. shares compounds with TLR9-MyD88 inh;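 active = mean inhibition above a 50% cutoff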;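 also: counterscreen of TLR9-MyD88 hits on CMV-driven BLA in CHO-K1 cells; higher means less blue over green ratio so more BLA blockade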
TLR9 CHO cytotox: CHO cell viability loss – luminescence, single concentration, cytotoxicity control for TLR9-MyD88 binding inhibitor project. TLR9-MyD88 CHO cells cytotoxicity. shares compounds with TLR9-MyD88 inh. inhibition, % at 4.98 µM. hit rate 39% among 680; in the data active = inhibition above about 11%
Myeloid diff: inducers of myeloid progenitor differentiation, confirmation, cell-based, GFP/Mac1 flow cytometry, cherry pick 01 | ER-HoxA9 myeloid progenitors, GFP/Mac1 double-positive flow | AID 651706, 2012 | hit rate 2% among 2,300 | shares compounds with Myeloid diff MLP | calls only;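 active = share of green or green-and-red cells above 9 and 9% in run 1 or 4 and 3% in run 2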
GFP autofluor: flagged as fluorescent in myeloid differentiation counter-screen | hit rate 7.4% among 2,300 | shares compounds with Myeloid diff MLP | ER-HoxA9 myeloid progenitors, no estrogen, GFP autofluorescence flow cytometry; vehicle wells 0%, positive control 100% | fluorescence response, % (no concentration beside the values);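 active = over 5% cells positive for green fluorescent reporter, or over 2% positive for both it and APC stain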
NOD2 RIPK2 conf: NOD2-RIPK2 binding disruptors, retest, confirmation, fluorescence, CHO cells, BLA complementation, triplicate; shares compounds with NOD2-RIPK2 inh; CCF4 FRET; inhibition, % at 4.98 µM; hit rate 70% among 1,200; AID 624370, 2012;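 active = mean inhibition across replicates above a set limit taken from the earlier primary screen, cut at about 21% in these data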
BLA counter-2: hits BLA reporter in NOD2-RIPK2 inhibitor counterscreen | shares compounds with NOD2-RIPK2 inh | CHO BLA reporter, CCF4 FRET ratio | inhibition, % at 4.98 µM | hit rate 57% among 1,200 | AID 624371;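 active = mean inhibition above the low-control mean inhibition plus three low-control SD, cut at about 11% in these data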
Each line names hits and unclear results; the compound was inactive in the other large screens (follow-up assays come after a bar, where shown). A selection: hits, their analogues and other compounds. The true share with any hit is near 1.5%.

O=C1NC(=S)N(c2ccc(Cl)cc2)C(=O)/C1=C/N1CCN(C(=O)c2ccco2)CC1	none | Myeloid diff inactive | GFP autofluor inactive
COc1ccc(Oc2cc(NC(=O)c3nn(C)cc3[N+](=O)[O-])cc([N+](=O)[O-])c2)cc1	none | Myeloid diff inactive | GFP autofluor inactive
CCN(CC)S(=O)(=O)c1ccc(C)c(NCC(=O)Nc2ccc(C#N)c(Cl)c2)c1	Myeloid diff MLP active | Myeloid diff inactive | GFP autofluor inactive
CCOC(=O)c1ccccc1N	none (no result: TLR4 MyD88 comp)
CC(=O)N1CCN(CC(=O)Nc2ccc(C#N)c(Cl)c2)CC1	none
C=C1C[C@]2(O)[C@@]3(C)CCC(=O)C(C)(C)C3=C(O)C(=O)[C@@]2(C)[C@@H]2C(=O)O[C@@](C)(C(=O)OC)C(=O)[C@@]12C	Myeloid diff MLP active | Myeloid diff inactive | GFP autofluor inactive
CCCCn1c(O)c(/C=N/N2CCOCC2)c(=O)[nH]c1=S	none (no result: TLR4 MyD88 comp)
Cc1cc(N2CCCC2)ccc1C=C(C#N)C#N	Myeloid diff MLP active | Myeloid diff inactive | GFP autofluor inactive
C=CCN1C(=O)C2(C(C(=O)OCC)=C(N)Oc3ccccc32)c2c1c1ccccc1oc2=O (stereo not given)	none | Myeloid diff inactive | GFP autofluor inactive
COc1ccc(C(=O)C2CCCN(CCc3ccccc3)C2)cc1OC (stereo not given)	none (no result: TLR4 MyD88 comp, TLR9-MyD88 inh)
CCOC(=O)C1=C(N)Oc2c(c(=O)oc3ccccc23)C12C(=O)N(C)c1ccccc12 (stereo not given)	none
C=C1C(=O)O[C@@H]2C[C@@H](C)[C@@H]3C4OC4C(=O)[C@@]3(C)[C@@H](O)[C@H]12 (stereo not given in full)	Myeloid diff MLP inconclusive, NOD2-RIPK2 inh 55, TLR9-MyD88 inh 24 (no result: TLR4 MyD88 comp) | TLR9-MyD88 cf 26 | BLA counter-1 inactive | TLR9 CHO cytotox 100 | NOD2 RIPK2 conf 52 | BLA counter-2 23
Cn1c(=O)n(CC(=O)N2CCC3(CC2)OCCO3)c(=O)c2ccccc21	Myeloid diff MLP active | Myeloid diff inactive | GFP autofluor inactive
COCCOC(=O)c1c(N)n(Cc2ccco2)c2nc3ccccc3nc12	none | Myeloid diff inactive | GFP autofluor inactive
O=c1c2ccccc2nc(/C=C/c2ccccc2O)n1-c1ccccc1O	Myeloid diff MLP active (no result: TLR4 MyD88 comp) | Myeloid diff inactive | GFP autofluor 59
Cc1cccc(C(=O)NC(Oc2ccccc2)C(Cl)(Cl)Cl)c1 (stereo not given)	none | Myeloid diff inactive | GFP autofluor inactive
O=c1c2ccccc2nc(/C=C/c2ccc3c(c2)OCO3)n1-c1ccccc1	none
O=C1NCN(c2ccccc2)C12CCN(C(c1cccc3ccccc13)c1nnnn1C1CCCCC1)CC2 (stereo not given)	none (no result: TLR4 MyD88 comp, TLR9-MyD88 inh)
CCOC(=O)c1cc2ccccc2n1C1CCN(Cc2ccccc2)CC1	none (no result: TLR4 MyD88 comp, TLR9-MyD88 inh)
CCCCCCn1c(O)c(C=Nc2ccccc2N2CCOCC2)c(=O)[nH]c1=S	none (no result: TLR4 MyD88 comp, TLR9-MyD88 inh) | Myeloid diff inactive | GFP autofluor inactive
O=c1c2ccccc2nc(/C=C/c2ccccc2F)n1-c1ccccc1O	none (no result: TLR4 MyD88 comp)
COc1ccc2c(c1OC)CN1CCc3cc4c(cc3C1C2)OCO4 (stereo not given)	none (no result: TLR4 MyD88 comp) | Myeloid diff inactive | GFP autofluor inactive
CCCCOC(=O)c1ccccc1C(=O)OCCCC	TLR9-MyD88 inh 25 (no result: TLR4 MyD88 comp) | TLR9-MyD88 cf inactive | BLA counter-1 inactive | TLR9 CHO cytotox inactive
CCOC(=O)[C@]12Cc3cc(C)ccc3[C@H]1N(Cc1ccccc1)C(=O)c1cc(OC)ccc12	none (no result: TLR4 MyD88 comp, TLR9-MyD88 inh)
CCC(c1nnnn1-c1ccc(OC)cc1)N1CCC2(CC1)C(=O)NCN2c1ccccc1 (stereo not given)	none (no result: TLR4 MyD88 comp, TLR9-MyD88 inh)
COc1ccc(-n2nnnc2C(c2cccs2)N2CCC3(CC2)C(=O)NCN3c2ccccc2)cc1 (stereo not given)	none (no result: TLR4 MyD88 comp, TLR9-MyD88 inh)
C=C1C(=O)O[C@@H]2C[C@@H](C)[C@@H]3C=CC(=O)[C@@]3(C)[C@@H](OC(=O)CC(=O)O[C@H]3[C@@H]4C(=C)C(=O)O[C@@H]4C[C@@H](C)[C@@H]4C=CC(=O)[C@]43C)[C@H]12	Myeloid diff MLP inconclusive, NOD2-RIPK2 inh 88, TLR9-MyD88 inh 32 (no result: TLR4 MyD88 comp) | TLR9-MyD88 cf 43 | BLA counter-1 inactive | TLR9 CHO cytotox 99 | NOD2 RIPK2 conf 87 | BLA counter-2 44
COc1ccc(NC(=O)c2cn(CCC#N)nc2-c2cccc([N+](=O)[O-])c2)cc1	none (no result: TLR4 MyD88 comp)
COC12c3ccccc3-c3ccccc3C1C(C(=O)O)C2C(=O)O (stereo not given)	none (no result: TLR4 MyD88 comp, TLR9-MyD88 inh)
O=C(/C=C/c1ccc2c(c1)OCO2)c1c(O)n(CCC2=CCCCC2)c(=O)[nH]c1=O	none | Myeloid diff inactive | GFP autofluor inactive
Cc1cccc(C)c1-n1nnnc1C(c1cccc2ccccc12)N1CCC2(CC1)C(=O)NCN2c1ccccc1 (stereo not given)	none (no result: TLR4 MyD88 comp, TLR9-MyD88 inh)
COc1ccc(-n2c(/C=C/c3ccc(O)c(O)c3)nc3ccccc3c2=O)cc1	TLR9-MyD88 inh 24 (no result: TLR4 MyD88 comp) | TLR9-MyD88 cf inactive | BLA counter-1 inactive | TLR9 CHO cytotox inactive
NC(Cc1ccc(F)cc1)c1csc(Nc2ncccn2)n1 (stereo not given)	Myeloid diff MLP inconclusive (no result: TLR4 MyD88 comp, TLR9-MyD88 inh)
O=C1NC(=S)N(c2ccc(F)cc2)C(=O)/C1=C\c1ccoc1	none
CC1(C)OC(c2ccccc2)=C/C(=C/C=C2C(=O)NC(=O)NC2=O)O1	NOD2-RIPK2 inh 32, TLR9-MyD88 inh 34 | TLR9-MyD88 cf 24 | BLA counter-1 inactive | TLR9 CHO cytotox inactive | NOD2 RIPK2 conf 57 | BLA counter-2 56
C=C1C(=O)OC2CC(C)C3C=CC(=O)C3(C)C(O)C12 (stereo not given)	Myeloid diff MLP inconclusive (no result: TLR4 MyD88 comp)

High-throughput results (PubChem)
